# High-throughput results as filed in PubChem BioAssay.
# The list is not random: actives were taken first. Their share in the collection is about 4%.
# PAX8 reporter: inhibitors of PAX8-driven TPO luciferase reporter, primary screen, RMG-I cells, single concentration; SteadyGlo, 24 h; inhibition, % at 12.6 µM; hit rate 1.2% among 360,000; AID 652154, 2013;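 active means mean replicate inhibition at least 60% with every replicate also reaching 60%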;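 further: luciferase light reporting Pax8 driven TPO promoter activity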
# Shn3 inh set2: reduction of Shn3 3'UTR firefly luciferase signal, primary screen, Schnurri-3 inhibitor project, cell-based, Clone20 osteoblasts, set 2; inhibition, % at 12.5 µM; Clone20 osteoblast Shn3 3'UTR firefly luciferase, 24 h; hit rate 0.52% among 360,000;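 active means mean inhibition of at least 75% with every replicate also reaching 75%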
# Gli-Sufu block: Gli-Sufu pathway antagonists, primary screen, luciferase luminescence, Sufu-KO-LIGHT cells, uHTS; Sufu-KO-LIGHT fibroblasts, Gli luciferase reporter luminescence; inhibition, % at 5 µM; hit rate 0.74% among 340,000;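 active means inhibition above about 55%, limit read from the data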
# CSC inhib: cancer stem cell viability inhibitors, primary screen, luminescence; cancer stem cell-like cells viability; inhibition, % at 7.5 µM; hit rate 1.1% among 300,000; AID 2717, 2010; in the data active means inhibition above about 75%; tested in HMLE shEcad cells
# Beta cell apopt: inhibitors of cytokine-induced beta cell apoptosis, primary screen, luminescence; INS-1E cytokine-induced death, ATP luminescence, 48 h; percent of positive-control rescue, neutral wells zero; protection from apoptosis, % (no concentration beside the values); hit rate 0.8% among 300,000;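 active means Every replicate reaches about 75%, or at least half do and their mean reaches it too, limit read from the data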;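 further: higher means more ATP so stronger rescue from cytokine killing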
# Mdm2 MdmX PPI: inhibitors of human Mdm2-MdmX association, primary screen, cell-based, luminescence, split luciferase, SaOS-2, uHTS; Protein Mdm4 (Homo sapiens) + E3 ubiquitin-protein ligase Mdm2 (Homo sapiens), …; SaOS-2 split-luciferase Mdm2/MdmX complementation; inhibition, % at 8 µM; hit rate 3% among 330,000; AID 485346, 2010;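 active means inhibition of at least 50% at 8 µM in the primary screen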
# Target sequence (O15151 whole entry, looked up): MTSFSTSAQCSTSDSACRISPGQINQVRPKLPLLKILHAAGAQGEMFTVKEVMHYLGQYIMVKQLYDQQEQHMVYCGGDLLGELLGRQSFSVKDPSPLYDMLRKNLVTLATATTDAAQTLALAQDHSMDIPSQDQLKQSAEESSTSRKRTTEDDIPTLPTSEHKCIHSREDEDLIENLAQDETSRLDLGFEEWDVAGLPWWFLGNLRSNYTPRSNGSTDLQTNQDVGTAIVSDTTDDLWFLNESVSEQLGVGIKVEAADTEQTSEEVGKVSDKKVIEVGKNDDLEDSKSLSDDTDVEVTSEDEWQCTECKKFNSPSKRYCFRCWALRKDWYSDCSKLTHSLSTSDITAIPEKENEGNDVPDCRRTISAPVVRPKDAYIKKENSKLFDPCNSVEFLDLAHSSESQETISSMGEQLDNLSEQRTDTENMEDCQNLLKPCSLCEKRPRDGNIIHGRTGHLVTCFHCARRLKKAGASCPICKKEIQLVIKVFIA
# Target sequence (Q00987 whole entry, looked up): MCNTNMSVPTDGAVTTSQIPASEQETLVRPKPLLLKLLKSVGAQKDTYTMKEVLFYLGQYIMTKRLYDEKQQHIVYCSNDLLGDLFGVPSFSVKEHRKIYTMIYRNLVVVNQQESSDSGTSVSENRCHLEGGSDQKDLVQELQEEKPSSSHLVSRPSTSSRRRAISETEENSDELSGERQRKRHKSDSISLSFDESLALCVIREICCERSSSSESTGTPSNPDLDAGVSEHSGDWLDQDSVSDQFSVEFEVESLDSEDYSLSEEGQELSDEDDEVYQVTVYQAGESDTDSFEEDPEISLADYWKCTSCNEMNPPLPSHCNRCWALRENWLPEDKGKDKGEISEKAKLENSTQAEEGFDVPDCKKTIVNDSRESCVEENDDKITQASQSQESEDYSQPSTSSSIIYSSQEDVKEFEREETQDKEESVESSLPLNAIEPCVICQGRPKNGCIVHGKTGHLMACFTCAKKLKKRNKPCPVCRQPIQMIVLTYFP
# Mdm2 MdmX conf: Mdm2-MdmX complex disruptors, retested hits, confirmation, luminescence, single concentration; shares compounds with Mdm2 MdmX PPI; Mdm2-MdmX binding, luminescent assay; inhibition, % at 8 µM; hit rate 55% among 10,000; in the data active means inhibition above about 40%
# Full FLuc ctr: full-length luciferase signal inhibition, confirmation, counter-screen for Mdm2/MdmX interaction inhibitor project, cell-based, single concentration, SaOS-2 | shares compounds with Mdm2 MdmX PPI | SaOS-2 full-length luciferase counterscreen, luminescence | hit rate 77% among 6,200 | inhibition, % at 8 µM;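 active means mean inhibition at 8 µM reaching about 37%, which flags the compound as non-specific, limit read from the data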;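 further: p53-null SaOS-2 cells with luciferase driven by a doxycycline-inducible promoter; compound on cells about two nights before reading with doxycycline added after day one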
# Gli antag conf: Gli-SUFU pathway antagonists, confirmation, single concentration, luciferase luminescence, Sufu-KO-LIGHT cells; shares compounds with Gli-Sufu block; inhibition, % at 5 µM; hit rate 40% among 2,500; AID 602428, 2012; Gli luciferase reporter;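 active means mean inhibition at 5 µM reaching about 45%, limit read from the data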
# Gli cytotox: cytotoxicity in Sufu-KO-LIGHT cells, confirmation, cytotoxicity control for Gli-SUFU antagonist project, cell-based, ATP luminescence, single concentration. shares compounds with Gli-Sufu block. cytotoxicity, % at 5 µM. hit rate 32% among 2,500;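 active means mean cytotoxicity at 5 µM above about 25%, limit read from the data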;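 further: cells exposed to compound overnight for roughly 16 to 18 hours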
# Wnt3a cs: Wnt3a reporter signal inhibition, confirmation, counter-screen for Gli-SUFU antagonist project, Wnt-LIGHT cells, luminescence, single concentration. inhibition, % at 6.25 µM. shares compounds with Gli-Sufu block. AID 651995, 2013. Wnt3a-driven luciferase reporter. hit rate 20% among 2,500;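 active means mean inhibition above about 25%, limit read from the data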
# Hits are given with their value; - = inactive; . = no result shown; ! = a repeat was not active.
SMILES,PAX8 reporter,Shn3 inh set2,Gli-Sufu block,CSC inhib,Beta cell apopt,Mdm2 MdmX PPI,Mdm2 MdmX conf,Full FLuc ctr,Gli antag conf,Gli cytotox,Wnt3a cs
Cc1ccc(S(=O)(=O)N(C)C[C@@H]2Oc3c(NC(=O)Nc4ccc(F)cc4)cccc3C(=O)N([C@@H](C)CO)C[C@@H]2C)cc1,-,.,.,.,.,.,.,.,.,.,.
O=C(c1ccco1)N1CCN(c2ccnc3cc(Cl)ccc23)CC1,-,-,-,-,-,-,.,.,-,-,-
NC1=NC[C@H](c2ccccc2)N1CCCCC1CCCCC1,-,-,62,-,-,51,-,.,54,34,-
COc1ccccc1-n1c(-c2ccccc2)c[n+]2c1CCc1ccccc1-2,88,90!,81,-,101,61,48!,52!,87,-,32
COc1ccc(NC(=O)Nc2ccc3c(c2)C(=O)N([C@H](C)CO)C[C@H](C)[C@@H](CN(C)S(=O)(=O)c2ccc(OC)cc2)O3)cc1,-,-,-,-,-,-,.,.,.,.,.
Cc1ccc(NC(=O)c2n[nH]c(=O)c3ccccc23)cc1S(=O)(=O)N1CCOCC1,-,-,-,.,.,-,.,.,.,.,.
COCC(=O)Nc1ccc2c(c1)[C@H]1C[C@H](CC(=O)O)O[C@H](CO)[C@H]1O2,-,.,.,.,.,.,.,.,.,.,.
COc1ccccc1S(=O)(=O)N1CC[C@@H]2[C@H]1c1cc(-c3ccccc3)ccc1N(C)[C@H]2CO,-,.,.,.,.,.,.,.,.,.,.
COc1cc2c(c(OC)c1OC)-c1ccc(OC)c(=O)cc1[C@@H](N(C)CC#CCO)CC2,77,-,66,-,-,51,53,117,58,62,41
CCNC(=O)Nc1ccc2c(c1)C(=O)N(C)[C@H]1CC[C@H](CC(=O)NCc3ccccc3F)O[C@H]1CO2,-,.,.,.,.,.,.,.,.,.,.
O=C(c1ccc(S(=O)(=O)c2cccc(Cl)c2)c([N+](=O)[O-])c1)N1CCN(c2ccccn2)CC1,-,-,-,-,-,73.5,67.8,58.1,.,.,.
COC(=O)Cn1c(=O)c(C(=O)CCl)c(N)n(Cc2ccccc2)c1=O,63.4,.,-,-,-,74.6,48.5,69.6,.,.,.
O=C(Nc1cc(C(F)(F)F)cc(C(F)(F)F)c1)Nc1cnn(-c2ccc([N+](=O)[O-])cc2)c1C(F)(F)F,-,-,55,102,116,100,93,60,74,-,-
O=C(CN1C(=O)c2ccccc2S1(=O)=O)c1ccc(F)cc1,-,-,76,-,-,83,68,81,83,-,91
Cc1ccc(-n2nnnc2SCC(=O)Nc2cccnc2Cl)cc1,-,-,-,-,-,-,.,.,-,-,-
CC(=O)Nc1ccc2c(c1)C(=O)N(C)[C@@H]1CC[C@H](CC(=O)NCC3CCCCC3)O[C@H]1CO2,-,.,.,.,.,.,.,.,.,.,.
C[C@@H]1CN([C@@H](C)CO)C(=O)CCCn2cc(nn2)CO[C@@H]1CN(C)C,-,.,.,.,.,.,.,.,.,.,.
Cc1ccc(CN2CCC(CO)(CC3CCCCO3)CC2)o1 (stereo not drawn),-,-,-,.,-,-,.,.,.,.,.
O=C(CC1CC1)Nc1ccc2c(c1)[C@H]1C[C@H](CC(=O)NC3CCCC3)O[C@H](CO)[C@H]1O2,-,.,.,.,.,.,.,.,.,.,.
COc1ccc(/C=C2\SC(=S)N(CCCC(=O)NNC(=O)c3ccccc3O)C2=O)cc1,66,-,-,-,-,57,58,46,.,.,.
CCOc1ccc(S(=O)(=O)N2CCCCC2)cc1NC(=O)CN1C(=O)NC(CC)(c2ccccc2)C1=O (stereo not drawn),-,-,-,-,.,-,.,.,.,.,.
Cc1ccc(N/C(N)=N/c2nc(CSc3nnc(C)s3)cc(=O)[nH]2)c(C)c1,-,-,-,-,-,60,56,68,57,56,-
Cc1ccc(C(=O)N/N=C/c2c(O)ccc3ccccc23)cn1,-,94,-,81,.,75,82,-,.,.,.
Cc1cc(C)c2nc(N(CCCN(C)C)C(=O)c3ccc4c(c3)OCCO4)sc2c1,-,-,71,-,.,66,53,76,-,-,-
COC(=O)c1c(NC(=O)CN2CCC3(O)CCCCC3C2c2cc(OC)ccc2OC)sc(C)c1C (stereo not drawn),-,-,-,-,-,-,.,.,.,.,.
SMILES,PAX8 reporter,Shn3 inh set2,Gli-Sufu block,CSC inhib,Beta cell apopt,Mdm2 MdmX PPI,Mdm2 MdmX conf,Full FLuc ctr,Gli antag conf,Gli cytotox,Wnt3a cs
COc1cc(/C=C(/C#N)C(=O)NCCc2c[nH]c3ccccc23)ccc1OCc1ccccc1F,.,-,-,-,-,63,-,.,.,.,.
CCNc1ccc(S(=O)(=O)NCCN(C)C)cc1[N+](=O)[O-],-,.,-,-,-,-,.,.,.,.,.
Cc1cc(C)cc(NS(=O)(=O)c2ccc(-c3cnc(C4CC4)o3)cc2)c1,75,-,55,.,.,75,68,69,51,57,-
CO[C@H]1CN(C)C(=O)c2ccc(NS(C)(=O)=O)cc2OC[C@H](C)N(CC2CC2)C[C@H]1C,-,.,.,.,.,.,.,.,.,.,.
Cc1ccc(/C=N/Nc2cn[nH]c(=O)n2)o1,-,-,-,-,-,-,.,.,.,.,.
CCCCCCc1cc2cc(C(=O)Nc3cccc(OC)c3)c(=O)oc2cc1O,-,-,61,.,99,95,-,.,58,-,79
COc1ccc(OC)c(N=c2ssnc2Cl)c1,-,-,-,-,-,-,.,.,.,.,.
Cc1ccc(-c2ccc3c(c2)O[C@H](CN(C)C(=O)Nc2ccccc2)[C@H](C)CN([C@@H](C)CO)S3(=O)=O)cc1,-,.,.,.,.,.,.,.,.,.,.
CCOC(=O)c1sc(NC(=O)CSc2nnnn2-c2ccccc2)c(C(=O)OCC)c1C,.,-,-,-,-,-,.,.,.,.,.
O=C(c1ccc(Br)cc1)c1cc([N+](=O)[O-])ccc1N1CCCCC1,97,-,-,-,-,58,52,95,60,60,-
CNC[C@H]1OCCCC[C@@H](C)Oc2ccc(NS(=O)(=O)c3ccc(F)cc3)cc2C(=O)N([C@H](C)CO)C[C@@H]1C,-,.,.,.,.,.,.,.,.,.,.
COC(=O)CCC(=O)NC(=S)Nc1sc(C)c(C)c1C(N)=O,-,-,-,-,.,61,58,91,50,51,-
